{"source": "PubChem BioAssay", "note": "Unmarked numbers belong to inactive results. How the calls were made is not given here."}
{"molecular_target": "Pantothenate synthetase (Mycobacterium tuberculosis (strain ATCC 25618 / H37Rv)) (UniProt P9WIL5)", "sequence (P9WIL5 whole entry, looked up)": "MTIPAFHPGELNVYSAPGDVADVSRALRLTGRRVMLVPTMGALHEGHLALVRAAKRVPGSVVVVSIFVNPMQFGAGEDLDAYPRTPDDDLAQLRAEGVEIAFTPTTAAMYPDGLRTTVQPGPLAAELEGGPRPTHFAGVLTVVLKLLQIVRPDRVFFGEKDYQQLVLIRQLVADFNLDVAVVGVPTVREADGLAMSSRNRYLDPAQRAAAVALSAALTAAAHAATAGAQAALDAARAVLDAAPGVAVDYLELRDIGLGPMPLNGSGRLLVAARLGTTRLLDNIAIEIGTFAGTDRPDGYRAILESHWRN", "assay": "Coupled enzyme confirmation of inhibitors against recombinant Mtb PanC (AID 375);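 further: 0% = full reaction with vehicle and 100% = no enzyme background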", "conditions": "coupled enzyme assay; at 10 µM, hits give high values", "units": {"inhibition": "%"}}
{"compound": "CCOC(=O)Nc1ccc2c(c1)N(C(=O)CCN1CCOCC1)c1ccccc1S2", "inhibition": 3}
{"compound": "CN1Cc2c(N)cccc2C(c2ccccc2)C1", "note": "(stereo unspecified)", "inhibition": 0}
{"compound": "O=C1CCCC2=C1C(c1cccs1)n1nc(SCc3ccccc3F)nc1N2", "note": "(stereo unspecified)", "inhibition": 0}
{"compound": "COc1ccc(-c2ccc(-c3noc(-c4cccs4)n3)c(OC)n2)cc1", "inhibition": 0}
{"compound": "O=C(CCNS(=O)(=O)c1cccc2nsnc12)Nc1ccc2c(c1)OCCO2", "inhibition": 0}
{"compound": "Clc1cccc(-c2nnc(-c3ccccc3)o2)c1", "inhibition": 0}
